Screening results: PubChem BioAssay, The Scripps Research Institute Molecular Screening Center
MBD2 DNA inh = inhibitors of human MBD2 binding to methylated oligonucleotide | Q9UBB5 | TR-FRET | inhibition, % at 4.4 µM | 0.31% of 370,000 active | AID 686964; in the data active = inhibition above about 13%
PLCg1 inh = blocks human PLC-gamma1 enzyme activity; purified PLC-gamma1, fluorogenic substrate, fluorescence; 0.84% of 370,000 active; inhibition, % at 12.2 µM; P19174; in the data active = inhibition above about 9.5%
UHRF1 binding = human UHRF1 methylated DNA binding inhibitors. inhibition, % at 4.4 µM. Q96T88. 0.75% of 370,000 active. UHRF1 binding to methylated oligo, TR-FRET; in the data active = inhibition above about 21%;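 also: UHRF1 SRA domain binding a hemimethylated CpG hairpin DNA probe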
PLC-beta3 inh = PLC-beta3 (human) inhibition, primary screen. Q01970. Purified PLC-beta3, fluorogenic substrate, fluorescence. inhibition, % at 12.2 µM. 0.18% of 370,000 active; in the data active = inhibition above about 11%
Target sequence (Q01970 whole entry, looked up): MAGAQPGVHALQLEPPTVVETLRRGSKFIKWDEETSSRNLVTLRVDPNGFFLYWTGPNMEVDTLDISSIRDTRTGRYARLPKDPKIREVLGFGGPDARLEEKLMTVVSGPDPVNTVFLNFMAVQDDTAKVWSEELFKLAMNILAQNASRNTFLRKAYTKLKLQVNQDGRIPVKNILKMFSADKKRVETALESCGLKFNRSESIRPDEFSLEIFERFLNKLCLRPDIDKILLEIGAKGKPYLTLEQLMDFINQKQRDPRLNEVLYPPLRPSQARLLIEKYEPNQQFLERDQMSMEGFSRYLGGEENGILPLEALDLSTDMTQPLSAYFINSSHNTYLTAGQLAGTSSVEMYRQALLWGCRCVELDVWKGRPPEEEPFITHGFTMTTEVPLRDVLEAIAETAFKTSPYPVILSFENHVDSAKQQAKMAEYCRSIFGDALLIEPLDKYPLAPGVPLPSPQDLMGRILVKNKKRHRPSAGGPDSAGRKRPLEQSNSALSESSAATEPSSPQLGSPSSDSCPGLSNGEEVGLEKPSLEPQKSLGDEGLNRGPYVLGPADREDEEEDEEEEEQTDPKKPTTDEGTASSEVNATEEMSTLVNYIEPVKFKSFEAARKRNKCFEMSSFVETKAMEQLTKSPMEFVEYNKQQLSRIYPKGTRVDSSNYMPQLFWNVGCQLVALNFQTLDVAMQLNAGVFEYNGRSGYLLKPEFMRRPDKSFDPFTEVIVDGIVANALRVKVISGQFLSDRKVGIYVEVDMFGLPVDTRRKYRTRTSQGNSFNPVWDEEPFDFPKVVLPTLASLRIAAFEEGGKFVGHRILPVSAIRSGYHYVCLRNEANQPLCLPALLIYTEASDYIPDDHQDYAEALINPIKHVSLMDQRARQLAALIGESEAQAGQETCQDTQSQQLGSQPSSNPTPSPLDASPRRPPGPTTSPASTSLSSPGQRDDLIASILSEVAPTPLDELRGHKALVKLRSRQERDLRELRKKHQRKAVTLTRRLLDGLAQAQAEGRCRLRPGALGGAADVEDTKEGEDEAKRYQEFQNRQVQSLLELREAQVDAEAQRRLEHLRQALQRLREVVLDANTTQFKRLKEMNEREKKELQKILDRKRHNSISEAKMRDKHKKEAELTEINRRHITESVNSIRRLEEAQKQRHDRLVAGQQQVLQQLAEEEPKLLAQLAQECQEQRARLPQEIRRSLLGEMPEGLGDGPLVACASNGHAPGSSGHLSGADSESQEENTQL
LEDGF integ inh = blocks HIV-1 LEDGF/p75-dependent DNA integration. inhibition, % at 3.7 µM. TR-FRET IN-LEDGF/p75 DNA integration, Eu/Cy5. 0.64% of 370,000 active;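 active = inhibition above the screen-wide mean plus 3 SD, cut at about 13% in these data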;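 also: signal is the Cy5 over europium emission ratio at 671 and 618 nm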
Each line names hits and unclear results; the compound was inactive in the other large screens. The list is not random: actives were taken first. Their share in the collection is about 2.3%.

Cc1cc(CNC(=O)C(C)n2cc([N+](=O)[O-])cn2)c2ccccc2n1 (configuration not stated)	none
COc1ccc(OC)c(CN2C(=O)CSCC2(C)C(=O)NCc2ccccc2)c1 (configuration not stated)	PLC-beta3 inh 12
O=C(Cc1ccsc1)NCC(c1ccco1)N1CCCCC1 (configuration not stated)	UHRF1 binding 25.1
CC(=O)c1cccc(N(CC(=O)NCC2CCCO2)C(=O)CCC(=O)Nc2cc(C)on2)c1 (configuration not stated)	none
CCCn1c(CN(C)Cc2ccccc2)nc2c1c(=O)n(C)c(=O)n2C	none
COc1ccc(C(=O)NCc2cccnc2)cc1C(=O)NCc1cccnc1	none
Nc1ccc(C(=O)N(CCO)CCO)cc1	none
COc1cc(NC(C)CCCNC(C)C)c2ncccc2c1OC (configuration not stated)	LEDGF integ inh 14
N#CCN1C(=O)NC2(CCCc3sccc32)C1=O (configuration not stated)	UHRF1 binding 94
Cc1ccc(C(=O)Nc2ccc(Oc3ccc(C(=O)O)c(C(=O)O)c3)cc2)cc1C	PLCg1 inh 11
Cc1c(NC(=O)/C=C/c2cn(-c3ccccc3)nc2-c2ccc(F)cc2)c(=O)n(-c2ccccc2)n1C	UHRF1 binding 47
Cc1nnc(SCC(=O)NC(=O)NCc2ccco2)s1	UHRF1 binding 30
C=CC#CC[N+]1(CC#Cc2ccccc2)CCOCC1	MBD2 DNA inh 20
CC(C)CNC(=O)CC1Oc2ccccc2NC1=O (configuration not stated)	none
COc1ccc(N2CC(C(=O)Nc3ccc(S(=O)(=O)N4CCCC4)cc3)CC2=O)cc1 (configuration not stated)	none
Nc1cccc2nsnc12	none
CC1CCN(C(=O)CSc2nc3c(cnn3-c3ccccc3)c(=O)[nH]2)CC1	none
O=C1N[C@@H](Cc2ccccc2)COC(=O)[C@H](Cc2ccc(F)cc2)CC/C=C/C[C@@H]1CC(=O)N(CCO)Cc1ccccc1	none
COc1ccc(/C=C/C(Cc2cccc(C(C)=O)c2)c2ccc(C)cc2)cc1 (configuration not stated)	none
Cc1ccc(S(=O)(=O)N2CCC(c3nc4ccccc4o3)CC2)s1	none
O=C(Nc1cccc(O)c1)C1CC(c2c(F)cccc2Cl)=NO1 (configuration not stated)	none
CCCc1cc(=O)oc2cc(C)c(CN3CCCC3)c(O)c12	LEDGF integ inh 13
COc1cc(C(=O)Nc2ccccc2NC(=O)c2cc(OC)c(OC)c(OC)c2)cc(OC)c1OC	none
N#C/C(=C\c1ccc(O)c([N+](=O)[O-])c1)c1nc2ccccc2s1	UHRF1 binding 26
CN(CC(=O)Nc1ccc(Cl)cc1)C(=O)Cn1[nH]c(=O)c2ccccc2c1=O	PLCg1 inh 9.8
O=C(CSc1ccc(Cl)cc1)N1CCN(c2ccc(Cl)cc2[N+](=O)[O-])CC1	UHRF1 binding 22
COc1ccc(OC)c(NC(=O)COC(=O)CCS(=O)(=O)c2ccc(Cl)cc2)c1	UHRF1 binding 20.9
CCCCC(=O)N1CCN(C(=O)c2ccc3c(c2)nc(C)n3C2CCCC2)CC1	none
O=C(Nc1nc(-c2ccco2)c(-c2ccco2)s1)c1ccc(F)cc1F	none
O=C(NCCc1ccccc1Cl)C1CCC(=O)N(Cc2ccc(Cl)cc2)C1 (configuration not stated)	none
CC(C)(C)C(=O)N1CCN(c2ccc(Cl)cc2[N+](=O)[O-])CC1	none
O=C(NCC1CCN(Cc2ccc(F)cc2)CC1)C1CCCN(c2ncnc3c2nc2n3CCCCC2)C1 (configuration not stated)	none
COC(=O)[C@]12C[C@H](CC(=O)NCCCCc3ccccc3)C(=O)N(CCc3ccc(OC)c(OC)c3)C1=C[C@H](C(C)C)O[C@@H]2C1CC1	none
CN(C)[C@H]1CCN([C@@H]2CS(=O)(=O)N[C@H]2COCc2ccccc2)C1	none
NS(=O)(=O)c1cccnc1Nc1c(Cl)cccc1Cl	UHRF1 binding 20.9
O=C(NNc1ccccc1Br)C(=O)n1ccc2ccccc21	UHRF1 binding 66
COC(=O)CSc1cc(C(=O)c2nccn2C)c2ccccc2n1	none
CCOC(=O)c1sc2nc(C)nc(NCc3ccccc3OC)c2c1C	none
CCn1c(=O)n(CC)c2cc(N3CCCC3)c(NC(=O)c3ccccc3C)cc21	UHRF1 binding 23
CCn1cc(C2C(C(=O)Nc3cc(C)ccn3)=C(C)NC3=C2C(=O)CC(C)(C)C3)c(C)n1 (configuration not stated)	UHRF1 binding 26
COC(=O)C1=C[C@@H]([C@@H](C)[C@H](OC)c2ccccc2Br)[C@@H]2OCCC[C@H]12	none
CC(=O)C(C(C)=O)c1c(Cl)c(O)c(O)c2c(C(=O)c3ccccc3)coc12	LEDGF integ inh 51.0
CC(Cc1c[nH]c2ccccc12)C(=O)O (configuration not stated)	UHRF1 binding 23
O=C(CN(Cc1ccccc1)S(=O)(=O)c1ccc(F)cc1)NCCC1=CCCCC1	none
CCCc1nc2c(Cl)cc(C(F)(F)F)cn2c1Cc1ccc(OC)cc1C	UHRF1 binding 22.3
Cc1ccc(CN2CCCCC(NC(=O)C(C)(C)C)C2=O)cc1 (configuration not stated)	none
COc1ccc(CCNCC2C(Oc3ccc(Cl)cc3)C(=O)N2c2ccccc2C)cc1OC (configuration not stated)	UHRF1 binding 23
CCCOc1ccc(C(=O)N/N=C/c2ccc(-c3ccc(S(=O)(=O)Nc4ncccn4)cc3)o2)cc1	UHRF1 binding 70.1
COc1ccc(CCCNC(=O)C2CCC(=O)N(CC3CCCCC3)C2)cc1 (configuration not stated)	none
COc1ccccc1CNc1ccc([N+](=O)[O-])cc1C	UHRF1 binding 48
C[C@@H]1CN([C@@H](C)CO)S(=O)(=O)c2ccc(Br)cc2O[C@H]1CN(C)C(=O)C1CCC1	none
Cc1c(NS(=O)(=O)c2ccc(F)cc2)c(=O)n(-c2ccccc2)n1C	UHRF1 binding 25
FC(F)(F)c1cc(Cl)c2nc(-c3ccco3)c(Cc3ccccc3C(F)(F)F)n2c1	UHRF1 binding 21
C[C@@H]1CN([C@@H](C)CO)S(=O)(=O)c2ccc(Br)cc2O[C@H]1CN(C)C(=O)c1ccncc1	none
CC(=O)Nc1ccc2nc(SCC(=O)NCCOc3ccccc3)sc2c1	none
CCn1c(Cc2cccs2)nnc1SCC(=O)Nc1ccc(Cl)cc1C	none
C=CCN1[C@H](C#N)[C@@H](c2ccccc2)[C@H]1CO	none
CC(=O)c1ccc(NC(=O)NC2CCCCN(Cc3ccc(Cl)cc3)C2=O)cc1 (configuration not stated)	none
C[C@H](O)[C@@H]1CN2CCc3c([nH]c4c(-c5ccc6c(c5)OCO6)cccc34)[C@@H]2C[C@@H]1N(C)C(=O)Nc1ccccc1	none
Cc1c(C)n(C(=O)CSc2nc3ccccc3[nH]2)c2ccccc12	UHRF1 binding 47
